From PubChem BioAssay (Tox21) come the findings set out here.

Inconclusive results are not listed. Where a call stands in place of a potency, no number is given. Values without a mark were called inactive. Activity calls are given as the source filed them. The call rests on the fitted dose curve; in most records, active means well fitted activation curve with a large enough effect in the signal ratio in the repeat runs (not every such curve was filed as active); inconclusive means weak or mixed curves; inactive means flat fitted curve, though single readings scatter; the % refers to the signal ratio.
Potency means the concentration at half of the fitted maximal effect.

A short description of this experiment: p53 small molecule agonists, cell-based qHTS assay (AID 1963582). Conditions: HCT-116 p53RE-bla reporter, beta-lactamase FRET ratio, 16 h; series mostly up to 66 µM. The source says:
National Center for Advancing Translational Sciences [NCATS]
Division of Preclinical Innovation [DPI]
U.S. Environmental Protection Agency [EPA]
National Institutes of Environmental Health Sciences [NIEHS]
National Toxicology Program [NTP]
U.S. Food and Drug Administration [FDA]
p53, a tumor suppressor protein, is activated following cellular insult, including DNA damage and other cellular stresses. The activation of p53 regulates cell fate by inducing DNA repair, cell cycle arrest, apoptosis, or cellular senescence. The activation of p53, therefore, is a good indicator of DNA damage and other cellular stresses. […] The activation of the reporter gene under culture conditions can be detected by fluorescence intensity. This cell line was used to screen the Tox21 10K compound library in a 1536-well plate format and to identify agonists that activate the p53 signaling pathway.
Tox21 Assay Protocol Summary:
The p53RE-bla cells were dispensed at 4,000 cells/5 ul/well in 1536-well black wall/clear bottom plates using a Multidrop dispenser. After the assay plates were incubated at a 37 C/5% CO2 incubator for 5 hours, 23 nL of compounds dissolved in DMSO, positive controls or DMSO only was transferred to the assay plate by a pin tool. The plates were incubated at 37 C for 16 hours. After 1 uL of LiveBLAzerTM B/G FRET substrate was added using a Flying Reagent Dispenser, the plates were incubated at room temperature for 2 hours, and fluorescence intensity was measured by an Envision plate reader.
(Quantitative high-throughput screening tests each substance at several concentrations.)
Consider `CC(C)COP(=O)(OCC(C)C)OCC(C)C`, for which the Potency entry was “inactive”. As for `CC(=O)OC1(c2ccccc2)CCN(CCc2ccccc2)CC1`, the Potency entry was “inactive”. Same read-out and setting: to `BrCC(Br)(Br)Br` belongs “inactive”; to `CNC(C)Cc1ccccc1OC` (stereo not given), “inactive”. With `O=[N+]([O-])c1ccccc1CCl`, the Potency result is “inactive”. Same read-out and setting: to `O=C(O)/C=C/C(=O)O` belongs “inactive”. On to `C[N+](C)(C)CCOC(=O)C(O)(c1ccccc1)c1ccccc1`, for which the Potency entry was “inactive”. As to `CC(C)Oc1cccc(NC(=O)c2ccccc2C(F)(F)F)c1`, the Potency entry is “inactive”.

In the case of `O=C1CN2CCOC2(c2ccccc2Cl)c2cc(Cl)ccc2N1` (stereo not given), the Potency result is “inactive”. Turning to `C[C@H](N)[C@H](O)c1ccc(O)c(O)c1`, the Potency result was “inactive”.

In the case of `CCOC(=O)/C=C(C)/C=C/C[C@@H](C)CCCC(C)C`, the Potency entry is “inactive”. As for `Nc1n[nH]c(N)n1`, the Potency entry is “inactive”.

`CCCCN(N=O)C(=N)N[N+](=O)[O-]`: the Potency was 37.1 µM (active). Consider `CC(Oc1cccc(Cl)c1)C(=O)O` (stereo not given), for which the Potency entry is “inactive”. `C[C@H]1CNCCc2ccc(Cl)cc21`: the Potency result is “inactive”. Consider `Cc1cccc(OP(=O)(Oc2cccc(C)c2)Oc2cccc(C)c2)c1`, for which the Potency result was “inactive”. In the case of `CC(=O)c1cc(C(C)(C)C)cc2c1CCC2(C)C`, the Potency result was “inactive”.

Take `ClC(Cl)(Cl)Cl`: the Potency entry is “inactive”. As to `[As]#[In]`, the Potency result was “inactive”. With `O=c1[nH]c2cc(Cl)ccc2n1C1CCNCC1`, the Potency result was “inactive”.

Regarding `O=[N+]([O-])c1ccc2ccc3cccc4ccc1c2c34`, the Potency result is “inactive”. Consider `CCC[CH2][Sn]([CH2]CCC)([O]C(C)=O)[O]C(C)=O`, for which the Potency result was “inactive”. In the case of `CCOP(=S)(OCC)SCn1nnc2ccccc2c1=O`, the Potency entry was “inactive”. For `O=S1(=O)OCCO1`, the Potency entry is “inactive”. On to `C=CC(C)(CCC=C(C)C)OC(=O)c1ccccc1N` (stereo not given), for which the Potency result is “inactive”. As to `O=C1c2ccccc2C(=O)c2ccccc21`, the activation was -1.94% [at 13.5 µM]. Take `CON(C)C(=O)Nc1ccc(Br)cc1`: the Potency result is “inactive”. Still for that read-out and setting: to `CCOP(=S)(Oc1cnc(C(C)(C)C)nc1)OC(C)C` (stereo not given) belongs “inactive”; to `CC(C)(C)C(=O)C(Oc1ccc(Cl)cc1)n1cncn1` (stereo not given), “inactive”.

Regarding `[CH3][Hg][Cl]`, the Potency is 36.3 µM (active). Regarding `CCCCCCCCCCCCCN1CC(C)OC(C)C1` (stereo not given), the Potency entry was “inactive”. Turning to `CCCSC(=O)N(CCC)CCC`, the Potency entry is “inactive”.

In the case of `CC(O)(CS(=O)(=O)c1ccc(F)cc1)C(=O)Nc1ccc(C#N)c(C(F)(F)F)c1` (stereo not given), the Potency entry was “inactive”.

On to `COC(=O)N(C(=O)N1COC2(C(=O)OC)Cc3cc(Cl)ccc3C2=N1)c1ccc(OC(F)(F)F)cc1` (stereo not given), for which the Potency result was “inactive”. As to `OC(c1ccc(Cl)cc1)(c1ccc(Cl)cc1)C(Cl)(Cl)Cl`, the Potency entry was “inactive”. As to `COc1cc(Cl)c(OC)cc1Cl`, the Potency result is “inactive”. The same measure, in the same setting: to `Cc1c([N+](=O)[O-])cc2c(c1[N+](=O)[O-])C(C)(C)CC2(C)C` belongs “inactive”; to `CC(=O)C(Cl)(Cl)Cl`, “inactive”.

For `C=CCc1ccc(OC(=O)Cc2ccccc2)c(OC)c1`, the Potency result is “inactive”. Regarding `FC(F)OC(F)(F)C(F)Cl` (stereo not given), the Potency result was “inactive”.
